Inconclusive results are not listed. The source made the active and inactive calls. Calls come from the whole dose curve; as a rule, active = well fitted activation curve with a large enough effect; inconclusive = small, poorly fitted or top-dose-only effect; inactive = flat fitted curve, though single readings scatter.
experiment: Primary redox qHTS assay for identification of artifact compounds. (AID 1845223); conditions: Amplex Red/HRP redox cycling with DTT, fluorescence; series mostly up to 53.8 µM; redox activity (% of DA3003): at the top concentration;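 note: 0% = DMSO and 100% = reference compound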
In short: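 Amplex Red (25 uM) and HRP (250 mU/mL) in HBSS, with compounds for 15 min, then 250 uM DTT for 30 min, room temperature, dark. Fluorescence 525/598 nm read; normalized to DMSO and 10 uM DA3003; Hill fit.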

SMILES	redox activity (% of DA3003)
CC1c2ccccc2CN1NC(=O)c1ccc(Cl)c(S(N)(=O)=O)c1 (stereo not drawn)	3.86% (inactive)
CC[N+]1(CC)CCC(=C(c2ccccc2)c2ccccc2)C1C (stereo not drawn)	-1.91% (inactive)
Nc1c(NC/C=C\COc2cc(CN3CCCCC3)ccn2)c(=O)c1=O	-1.49% (inactive)
C[C@H](CN1CCCC1)C(=O)c1ccc(C(F)(F)F)cc1	-3.06% (inactive)
CCCCCOc1ccc(C2SC(=O)NC2=O)cc1OCC (stereo not drawn)	12.2% (inactive)
CO[C@]1(NC(=O)CSC(F)F)C(=O)N2C(C(=O)O)=C(CSc3nnnn3CCO)CO[C@H]21	18.1% (inactive)
CCCN(CCC)C(=O)C(CCC(=O)OCCCN1CCN(CCOC(=O)Cc2c(C)n(C(=O)c3ccc(Cl)cc3)c3ccc(OC)cc23)CC1)NC(=O)c1ccccc1 (stereo not drawn)	16.6% (inactive)
CCN(CC)CCOc1ccc(/C(=C(\Cl)c2ccccc2)c2ccccc2)cc1	2.54% (inactive)
COc1cc(C(=O)OC(COCCC(C)C)CN2CCOCC2)cc(OC)c1OC (stereo not drawn)	14.2% (inactive)
Cc1cccc(N(C)C(=S)Oc2ccc3c(c2)CCC3)c1	-3.46% (inactive)
CO/N=C(/C(=O)N[C@@H]1C(=O)N2C(C(=O)O)=C(Cn3nnc(C)n3)CS[C@H]12)c1csc(N)n1	2.15% (inactive)
CC(=O)[C@H]1CC[C@H]2[C@@H]3C=CC4=CC(=O)CC[C@@]4(C)[C@@H]3CC[C@]12C	-4.81% (inactive)
Cc1ccccc1C(=O)N1CC/C(=N\OS(=O)(=O)O)c2ccc(Cl)cc21	8.02% (inactive)
CN(C)C(=O)CNC(=O)Cc1ccccc1	-3.82% (inactive)
COC(=O)C1=C(C)NC(COC(N)=O)=C(C(=O)OC(C)C)C1c1cccc(Cl)c1Cl (stereo not drawn)	13.7% (inactive)
OC1(c2ccc(Cl)c(C(F)(F)F)c2)CCN(CCCC(c2ccc(F)cc2)c2ccc(F)cc2)CC1	-6.19% (inactive)
CC(=O)OCC(=O)Nc1cc(C#N)cc(NC(=O)COC(C)=O)c1Cl	-0.489% (inactive)

SMILES	redox activity (% of DA3003)
O=C1CC[C@H](C(=O)N2CCCCC2)N1	-0.901% (inactive)
O=C1[C@@H]2[C@H]3CC[C@H](C3)[C@@H]2C(=O)N1CCCCN1CCN(c2ncccn2)CC1	3.15% (inactive)
CCNC(=O)NCCCOc1cccc(CN2CCCCC2)c1	-2.6% (inactive)
CC(=O)O[C@@H]1C(=O)O[C@@H]2[C@H]1OC(=O)[C@@H]2OC(C)=O	-3.29% (inactive)
CN1[C@@H]2CC[C@H]1CC(NC(=O)n1c(=O)[nH]c3ccccc31)C2 (stereo partly drawn)	0.467% (inactive)
CCCCNc1ccc(C(=O)OCCN(CC)CC)cc1	-3.34% (inactive)
CC(=O)Nc1ccn(C2COC(COC(=O)c3ccccc3)O2)c(=O)n1 (stereo not drawn)	1.37% (inactive)
CC1CC(=O)NN=C1c1ccc(NCC(C)(C)NCC(O)COc2cc(Cl)ccc2C#N)cc1 (stereo not drawn)	19% (inactive)
O=C(NN1CCCC1)NS(=O)(=O)c1ccc(Cl)cc1	-2.27% (inactive)
CCN1C(=O)c2ccccc2C1Nc1ccc(OCCN2CCCCC2)cc1 (stereo not drawn)	13.9% (inactive)
O=C(O)Cc1ccccc1Oc1ccc(Cl)cc1Cl	2.19% (inactive)
COc1cc(NS(=O)(=O)c2ccc(N)cc2)nc(C)n1	-2.65% (inactive)
CN1CCC(N(Cc2cccs2)c2ccccc2)CC1	-0.78% (inactive)
CC1CN(c2cc3c(cc2F)c(=O)c(C(=O)O)cn3-c2ccc(F)cc2F)CCN1 (stereo not drawn)	-2.82% (inactive)
C=CCOc1cc(Cl)ccc1C(=O)NCCN(CC)CC	-1.82% (inactive)
CC(C(O)c1ccccc1)N(C)CCOC(c1ccccc1)c1ccccc1 (stereo not drawn)	2.82% (inactive)
